High-throughput results deposited in PubChem BioAssay by National Center for Advancing Translational Sciences (NCATS).
GLS inhibitor: blocks human kidney-isoform glutaminase activity; O94925; GLS enzymatic activity, qHTS titration; Potency, µM (highest dose often 45.5 µM), without a hit: at the highest dose activity change, negative = inhibition, usual class: inhibitors; 410,000 tested, 0.21% active; AID 624170; further: on the % scale 0 is the no-effect control and ±100 the full control effect
Target sequence (O94925 whole entry, looked up, canonical isoform): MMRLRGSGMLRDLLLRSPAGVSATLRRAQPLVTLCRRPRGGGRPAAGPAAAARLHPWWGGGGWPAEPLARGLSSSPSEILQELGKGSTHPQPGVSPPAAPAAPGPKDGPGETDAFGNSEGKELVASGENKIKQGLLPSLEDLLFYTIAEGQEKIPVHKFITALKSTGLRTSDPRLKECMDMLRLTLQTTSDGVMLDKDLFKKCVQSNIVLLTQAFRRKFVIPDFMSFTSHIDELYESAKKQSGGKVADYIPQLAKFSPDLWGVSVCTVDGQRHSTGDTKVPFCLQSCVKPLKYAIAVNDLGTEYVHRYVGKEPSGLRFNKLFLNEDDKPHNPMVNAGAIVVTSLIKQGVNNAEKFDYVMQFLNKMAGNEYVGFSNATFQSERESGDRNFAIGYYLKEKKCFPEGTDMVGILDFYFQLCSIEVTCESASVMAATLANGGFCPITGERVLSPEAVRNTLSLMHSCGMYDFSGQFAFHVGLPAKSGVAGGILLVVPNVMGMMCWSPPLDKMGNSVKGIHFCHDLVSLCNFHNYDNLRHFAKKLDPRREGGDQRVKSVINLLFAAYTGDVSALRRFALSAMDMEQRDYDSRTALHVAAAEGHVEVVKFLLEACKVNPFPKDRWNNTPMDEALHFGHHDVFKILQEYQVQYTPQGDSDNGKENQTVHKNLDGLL
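Read-out is an Amplex red fluorescence increase coupled through glutamate oxidase and HRP, measured before and after 30 min room-temperature incubation. hKGA is in 45 mM KH2PO4 (pH 8.2) with 0.02% Tween-20; glutamine added as 1mM solution.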
Pol beta inh: blocks human DNA polymerase beta activity; P06746; Pol beta primer extension/strand displacement, fluorescence kinetic; Potency, µM (highest dose often 114 µM), inactives show at the highest dose activity change, negative = inhibition, actives largely listed as inhibitors; 340,000 tested, 1.3% active; further: on the % scale 0 is the no-effect control and ±100 the full control effect
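10 nM enzyme + cpd, 15 min RT; start with substrate 50 nM final; read 0 min and after 10 min RT. Corrected, normalized data; 4-parameter Hill curve fit.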
APEX1 inh: APE1 (human) endonuclease inhibition; P27695; recombinant APE1, TAMRA/BHQ-2 abasic DNA cleavage fluorescence; Potency, µM (top dose mostly 65.8 µM), for inactives: top-dose activity change, negative = inhibition, most hits filed as inhibitors; 350,000 tested, 0.35% active;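 further: plate controls were vehicle for no effect and reference inhibitor for full effect; nearly all actives have a fitted effect of over 55% in size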
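Kinetic fluorescence read (525 ex/598 em nm, three reads 60 s apart) of AP-site incision; signal = third minus first read. Enzyme 0.75 nM, dual-labelled THF duplex 50 nM, compound preincubation 15 min RT.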
Pol iota inh: inhibitors of human DNA polymerase iota | Pol iota fluorescent replication assay, 10 min | Q9UNA4 | 390,000 tested, 1% active | Potency, µM (titrated, usually from 115 µM), inactives show top-dose activity, negative = inhibition, actives largely listed as inhibitors
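Fluorescent replication assay read twice, at 0 min and 10 min after adding 50 nM (final) substrate. Enzyme (10 nM) and compounds were first incubated 15 min at room temperature; enzyme-free buffer wells were negative controls.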
POLK inh: inhibitors of human DNA polymerase kappa; Q9UBT6; purified Pol kappa, fluorescent DNA synthesis assay, 10 min; Potency, µM (highest dose often 107 µM), for inactives: top-dose activity, negative = inhibition, usual class: inhibitors; 400,000 tested, 0.53% active; AID 588579; further: on the % scale 0 is the no-effect control and ±100 the full control effect
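Readout: fluorescence, taken kinetically at 0 and 10 min. Conditions: 10 nM Pol kappa, 15 min RT compound preincubation, 50 nM substrate final. Controls: enzyme-free buffer wells.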
Pol eta inh: inhibitors of human DNA polymerase eta; Q9Y253; recombinant Pol eta, fluorescent DNA replication assay; Potency, µM (highest dose often 114 µM), inactives show at the highest dose activity change, negative = inhibition, actives largely listed as inhibitors; 390,000 tested, 1.2% active; AID 588591; further: on the % scale 0 is the no-effect control and ±100 the full control effect
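Pol eta (10 nM) was preincubated with compounds for 15 min at room temperature, after which fluorescent replication substrate (50 nM final) was added to start the reaction. Fluorescence was read kinetically at 0 and 10 min.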
* hit, by the source's call; ! = a repeat was not active; [ ] = remark or other dose. A selection: hits, their analogues and other compounds. The true share with any hit is near 2.4%. The call rests on the fitted dose curve; in most records, active means well fitted curve in the direction sought with a large enough effect; inconclusive means small, poorly fitted or top-dose-only effect, or another doubt; inactive means no such curve, though single readings can be large; an effect the other way counts as inactive or inconclusive. Potency means the concentration at half of the fitted maximal effect.

`Cc1oc(C)c(C(=O)Nc2ccccc2)c1C` gave APEX1 inh -1% and POLK inh -5%[60.1 µM].
For COc1ccccc1OCC(=O)Nc1sc2c(c1C(N)=O)CCC2 the results were GLS inhibitor 2%, APEX1 inh -16%, Pol iota inh inconclusive, POLK inh inconclusive and Pol eta inh inconclusive.
O=C1CCN(Cc2ccccc2)CCN1CCSc1ccccc1 was read as GLS inhibitor -4%, Pol beta inh -1%, APEX1 inh 28%, Pol iota inh 79µM*!, POLK inh inconclusive and Pol eta inh -5%.
`Cc1occc1C(=O)NCc1ccc(C(=O)O)o1` gave GLS inhibitor 0%, Pol beta inh 1%, APEX1 inh -3%, Pol iota inh -5%, POLK inh -2% and Pol eta inh 56µM*.
Cc1c(C(=O)O)cccc1-n1c(C)cc(/C=N/Nc2ccc([N+](=O)[O-])cn2)c1C was read as GLS inhibitor 12%, Pol beta inh 25µM*, APEX1 inh -3%, Pol iota inh 50µM*, POLK inh 79µM* and Pol eta inh inconclusive.
`O=C(Nc1ccc2c(c1)C(=O)NC2=O)c1ccccc1` gave GLS inhibitor 0%, Pol beta inh 23%, APEX1 inh -5%, Pol iota inh 6%, POLK inh 10% and Pol eta inh -2%.
For Cc1ccc(CNC(=O)c2cn(C)c(=O)c3c2c2ccccc2n3C)o1 the results were GLS inhibitor -2%, Pol beta inh 0%, APEX1 inh -3%, Pol iota inh 7%, POLK inh -3% and Pol eta inh 7%.
`CC(=O)Oc1cc(OC(C)=O)c2c(=O)cc(-c3ccc(OC(C)=O)c(OC(C)=O)c3)oc2c1` gave APEX1 inh inconclusive and POLK inh 8.9µM*.
`COc1ccc(C2Nc3ccccc3C(=O)N2Cc2ccco2)cc1COc1c(C)cccc1C` (stereo unspecified) gave Pol iota inh 25µM* and POLK inh -16%.
Screening O=[N+]([O-])c1cc2nc(O)c(O)nc2cc1[N+](=O)[O-] returned APEX1 inh -5% and POLK inh -4%[60.1 µM].
Screening O=C(Nc1ncnc2sc3c(c12)CCCCC3)c1ccco1 returned GLS inhibitor 1%, Pol beta inh 7%, APEX1 inh 2%, Pol iota inh -4%, POLK inh -8% and Pol eta inh 22µM*.
COc1cc(/C=C2\SC(c3ccccc3)=NC2=O)cc(Cl)c1O was read as GLS inhibitor 8.9µM*, Pol beta inh -4%, APEX1 inh 18%, Pol iota inh 39%, POLK inh -17% and Pol eta inh inconclusive.
`COc1ccc(OC)c(/C=C(\C#N)c2nc3ccccc3c(=O)[nH]2)c1` gave GLS inhibitor -29%, Pol beta inh 0%, Pol iota inh 60%, POLK inh -30% and Pol eta inh inconclusive.
Cc1ccnc(NC(=O)CCCNC(=O)c2ccc(Cl)cc2)c1 was read as GLS inhibitor 1%, APEX1 inh 3%, Pol iota inh 46%, POLK inh 5% and Pol eta inh -17%.
For CC(=O)Nc1cccc(C(=O)NCC2(N3CCCCC3)CCCCC2)c1 the results were GLS inhibitor -13%, Pol beta inh 24%, APEX1 inh 12%, Pol iota inh 62%, POLK inh -2% and Pol eta inh -11%.
Screening CCc1ccc(NC2=CC(=O)C(=O)c3ccccc32)cc1 returned GLS inhibitor -1%, APEX1 inh inconclusive, Pol iota inh inconclusive, POLK inh -16% and Pol eta inh 50µM*.
For Cc1ccn2c(=O)nc(SCC(=O)N3CCN(c4ccccc4)CC3)nc2c1 the results were GLS inhibitor -2%, APEX1 inh 0%, Pol iota inh 50µM*, POLK inh -14% and Pol eta inh 20µM*.
For Cc1coc2c(C)c3oc(=O)c(CCC(=O)NCCc4ccccc4)c(C)c3cc12 the results were GLS inhibitor 1%, Pol beta inh -3%, Pol iota inh 2%, POLK inh -3% and Pol eta inh 7%.
For CCN(CC)c1cc(C)c2cc(NC(=O)c3ccc(OC)c(OC)c3)ccc2n1 the results were GLS inhibitor 25%, Pol beta inh 13µM*, Pol iota inh inconclusive, POLK inh inconclusive and Pol eta inh -20%.
Screening COc1cccc(-c2n[nH]c(=S)n2Cc2ccco2)c1 returned GLS inhibitor 1%, Pol beta inh inconclusive, APEX1 inh -1%, Pol iota inh inconclusive, POLK inh -94% and Pol eta inh 35µM*.
CC(=O)c1ccc(-n2c(-c3cc(-c4ccco4)[nH]n3)n[nH]c2=S)cc1 was read as GLS inhibitor -6%, Pol beta inh 1%, APEX1 inh -3%, Pol iota inh -10%, POLK inh -1% and Pol eta inh inconclusive.
O=C(Oc1ccc(N(C(=O)c2ccncc2)S(=O)(=O)c2ccc(Cl)cc2)cc1)c1ccncc1 was read as GLS inhibitor 17%, Pol beta inh 4%, APEX1 inh -2%, Pol iota inh 15%, POLK inh 0% and Pol eta inh -17%.
Screening COc1ccc2cc(C(=O)N/N=C/c3cc(OC)c(OC)c(OC)c3)[nH]c2c1 returned GLS inhibitor 1%, Pol beta inh 10µM*, APEX1 inh -21%, Pol iota inh inconclusive, POLK inh -53% and Pol eta inh inconclusive.
`CC(C)(C)Cc1c(-c2ccccc2)nc2ccc(Br)cn12` gave GLS inhibitor 3% and Pol eta inh -15%.
For COc1ccc(Cl)cc1NC(=O)Cn1ncc2c3ccccc3n(C)c2c1=O the results were GLS inhibitor -1%, Pol beta inh 2%, Pol iota inh -7%, POLK inh -15% and Pol eta inh -11%.
Screening COc1cccc(CNC(=O)COC(=O)c2c(C)nn(-c3ccccc3)c2Cl)c1 returned GLS inhibitor 2%, APEX1 inh 5%, Pol iota inh inconclusive, POLK inh -32% and Pol eta inh 13µM*.
